Measured values: the supplement of paper PMC11732987, “Enantioselective OTUD7B fragment discovery through chemoproteomics screening and high-throughput optimisation” (Communications Chemistry, 2025)

How the values were obtained:
Experiment in all cases: log2 ratio of Biotin-Ahx-Ub-VS probe labelling (fragment/DMSO); higher = less target engagement (more negative = stronger competition), active = hit call of the paper (q ≤ 0.05, log2 ratio ≤ -1)
Conditions in all cases: compound concentration: 200 uM; treatment time: 3 h
[1] = target: T1, ALG13 (UniProt Q9NP73)
T1 sequence (whole entry): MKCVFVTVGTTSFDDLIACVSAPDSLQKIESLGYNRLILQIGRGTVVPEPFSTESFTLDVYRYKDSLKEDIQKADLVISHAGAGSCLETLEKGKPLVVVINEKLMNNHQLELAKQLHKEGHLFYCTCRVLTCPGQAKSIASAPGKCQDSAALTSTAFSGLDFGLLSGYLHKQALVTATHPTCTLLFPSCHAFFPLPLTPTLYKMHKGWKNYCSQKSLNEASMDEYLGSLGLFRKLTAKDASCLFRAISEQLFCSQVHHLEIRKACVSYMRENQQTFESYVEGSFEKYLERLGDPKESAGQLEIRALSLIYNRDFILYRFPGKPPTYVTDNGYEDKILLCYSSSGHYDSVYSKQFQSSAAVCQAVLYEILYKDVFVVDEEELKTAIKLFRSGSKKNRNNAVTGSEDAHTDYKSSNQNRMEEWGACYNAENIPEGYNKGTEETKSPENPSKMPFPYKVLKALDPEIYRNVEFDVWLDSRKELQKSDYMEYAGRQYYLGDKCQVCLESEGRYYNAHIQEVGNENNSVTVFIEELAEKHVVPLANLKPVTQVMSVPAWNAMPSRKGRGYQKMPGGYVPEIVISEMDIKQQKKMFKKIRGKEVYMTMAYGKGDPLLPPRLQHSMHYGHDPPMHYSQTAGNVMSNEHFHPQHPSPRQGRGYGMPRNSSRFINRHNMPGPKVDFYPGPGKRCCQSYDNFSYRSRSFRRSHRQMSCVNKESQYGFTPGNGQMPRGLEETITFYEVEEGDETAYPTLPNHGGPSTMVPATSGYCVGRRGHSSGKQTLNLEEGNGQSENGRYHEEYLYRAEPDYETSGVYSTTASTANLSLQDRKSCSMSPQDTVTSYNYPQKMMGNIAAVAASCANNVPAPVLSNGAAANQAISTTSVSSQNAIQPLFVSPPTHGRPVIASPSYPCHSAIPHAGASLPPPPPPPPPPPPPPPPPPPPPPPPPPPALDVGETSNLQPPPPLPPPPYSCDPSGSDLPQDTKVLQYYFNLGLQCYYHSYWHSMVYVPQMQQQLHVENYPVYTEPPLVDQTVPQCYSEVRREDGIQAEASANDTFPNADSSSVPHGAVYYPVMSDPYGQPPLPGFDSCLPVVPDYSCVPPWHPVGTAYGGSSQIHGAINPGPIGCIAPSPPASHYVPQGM
Outline: (§1)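 HEK293T lysate (495 µg per sample, in Tris/CHAPS/IGEPAL buffer with protease inhibitors) was exposed in triplicate for 3 h to fragment at 200 µM or to vehicle, then to Biotin-Ahx-Ub-VS at 0.5 µM final for 1 h. Labelled DUBs were enriched on NeutrAvidin, digested with LysC and trypsin, and analysed by diaPASEF LC-MS/MS. Spectronaut label-free quantities were normalised to the global median, and values are average log2 ratios of fragment over vehicle from an unpaired t-test. Only proteins with ≥2 unique peptides were used.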

[2] = target: ATXN3 (UniProt P54252)
Chain of ATXN3 (P54252 whole entry): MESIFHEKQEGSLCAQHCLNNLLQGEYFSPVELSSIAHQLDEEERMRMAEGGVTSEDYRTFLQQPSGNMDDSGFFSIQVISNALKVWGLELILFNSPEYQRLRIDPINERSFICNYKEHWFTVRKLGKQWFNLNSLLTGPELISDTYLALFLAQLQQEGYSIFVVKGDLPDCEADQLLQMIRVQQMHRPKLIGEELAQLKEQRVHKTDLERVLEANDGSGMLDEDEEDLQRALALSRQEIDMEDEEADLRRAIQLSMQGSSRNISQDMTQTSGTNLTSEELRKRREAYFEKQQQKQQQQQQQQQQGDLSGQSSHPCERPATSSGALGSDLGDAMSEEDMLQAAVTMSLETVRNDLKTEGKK
Outline: as §1

[3] = target: T2, BAP1 (UniProt Q92560)
T2 sequence (whole entry): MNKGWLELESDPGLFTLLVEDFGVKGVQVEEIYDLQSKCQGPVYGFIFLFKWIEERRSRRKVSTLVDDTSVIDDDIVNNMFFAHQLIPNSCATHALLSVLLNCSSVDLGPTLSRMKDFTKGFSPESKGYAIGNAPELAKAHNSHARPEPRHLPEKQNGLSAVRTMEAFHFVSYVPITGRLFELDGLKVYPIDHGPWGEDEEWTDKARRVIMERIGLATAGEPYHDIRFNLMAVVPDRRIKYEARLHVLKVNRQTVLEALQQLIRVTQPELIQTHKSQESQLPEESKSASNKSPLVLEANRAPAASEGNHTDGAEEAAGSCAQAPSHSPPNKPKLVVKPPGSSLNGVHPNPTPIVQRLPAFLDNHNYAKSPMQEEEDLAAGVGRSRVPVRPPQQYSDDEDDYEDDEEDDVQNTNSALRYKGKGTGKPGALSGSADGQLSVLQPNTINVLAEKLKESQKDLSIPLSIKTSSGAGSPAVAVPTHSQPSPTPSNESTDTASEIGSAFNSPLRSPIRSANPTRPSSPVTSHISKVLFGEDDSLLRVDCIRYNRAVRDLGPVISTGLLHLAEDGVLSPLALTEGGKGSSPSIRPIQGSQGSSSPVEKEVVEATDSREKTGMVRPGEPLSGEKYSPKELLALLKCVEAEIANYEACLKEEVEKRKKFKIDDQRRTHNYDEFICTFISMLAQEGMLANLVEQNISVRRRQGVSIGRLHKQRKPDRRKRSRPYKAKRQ
Outline: as §1

[4] = target: EIF3F (UniProt O00303)
Chain of EIF3F (O00303 whole entry): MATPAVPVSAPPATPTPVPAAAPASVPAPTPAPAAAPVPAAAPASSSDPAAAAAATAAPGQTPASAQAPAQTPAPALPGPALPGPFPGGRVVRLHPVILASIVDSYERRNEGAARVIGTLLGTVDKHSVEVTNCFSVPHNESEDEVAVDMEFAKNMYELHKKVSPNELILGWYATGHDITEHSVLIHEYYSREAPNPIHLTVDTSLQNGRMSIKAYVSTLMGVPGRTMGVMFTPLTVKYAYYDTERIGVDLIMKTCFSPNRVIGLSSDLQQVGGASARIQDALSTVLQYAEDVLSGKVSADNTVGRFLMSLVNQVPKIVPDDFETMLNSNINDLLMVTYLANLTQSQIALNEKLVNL
Outline: as §1

[5] = target: EIF3H (UniProt O15372)
Chain of EIF3H (O15372 whole entry): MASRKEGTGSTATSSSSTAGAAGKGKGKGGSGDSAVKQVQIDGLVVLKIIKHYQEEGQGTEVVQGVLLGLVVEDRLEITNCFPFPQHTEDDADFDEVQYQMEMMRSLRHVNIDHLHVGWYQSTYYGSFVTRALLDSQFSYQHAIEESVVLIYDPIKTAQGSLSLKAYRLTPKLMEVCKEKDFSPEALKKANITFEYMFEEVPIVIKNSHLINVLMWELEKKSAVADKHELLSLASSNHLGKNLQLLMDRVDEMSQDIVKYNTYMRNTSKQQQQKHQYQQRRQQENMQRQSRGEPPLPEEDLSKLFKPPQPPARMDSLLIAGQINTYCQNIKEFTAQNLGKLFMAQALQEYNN
Outline: as §1

[6] = target: T3, FAM105A (UniProt Q9NUU6)
T3 sequence (whole entry): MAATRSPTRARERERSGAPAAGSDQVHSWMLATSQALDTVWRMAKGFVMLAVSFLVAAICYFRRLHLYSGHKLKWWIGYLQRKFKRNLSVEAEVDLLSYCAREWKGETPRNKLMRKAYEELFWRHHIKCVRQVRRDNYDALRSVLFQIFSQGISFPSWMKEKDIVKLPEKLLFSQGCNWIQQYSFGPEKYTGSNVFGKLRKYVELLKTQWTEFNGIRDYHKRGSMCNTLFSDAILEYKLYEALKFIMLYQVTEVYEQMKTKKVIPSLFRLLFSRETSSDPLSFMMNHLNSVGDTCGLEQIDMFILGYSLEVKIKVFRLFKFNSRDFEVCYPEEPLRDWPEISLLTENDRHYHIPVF
Outline: as §1

[7] = target: OTUB1 (UniProt Q96FW1)
Chain of OTUB1 (Q96FW1 whole entry): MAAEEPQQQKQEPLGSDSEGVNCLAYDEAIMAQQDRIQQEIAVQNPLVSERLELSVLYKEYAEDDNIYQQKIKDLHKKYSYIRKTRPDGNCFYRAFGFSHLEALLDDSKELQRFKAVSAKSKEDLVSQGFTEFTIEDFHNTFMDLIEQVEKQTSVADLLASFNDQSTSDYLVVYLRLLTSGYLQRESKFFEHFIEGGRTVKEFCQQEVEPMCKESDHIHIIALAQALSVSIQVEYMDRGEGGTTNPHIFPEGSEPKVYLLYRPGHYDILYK
Outline: as §1

[8] = target: T4, OTUD4 (UniProt Q01804)
T4 sequence (whole entry): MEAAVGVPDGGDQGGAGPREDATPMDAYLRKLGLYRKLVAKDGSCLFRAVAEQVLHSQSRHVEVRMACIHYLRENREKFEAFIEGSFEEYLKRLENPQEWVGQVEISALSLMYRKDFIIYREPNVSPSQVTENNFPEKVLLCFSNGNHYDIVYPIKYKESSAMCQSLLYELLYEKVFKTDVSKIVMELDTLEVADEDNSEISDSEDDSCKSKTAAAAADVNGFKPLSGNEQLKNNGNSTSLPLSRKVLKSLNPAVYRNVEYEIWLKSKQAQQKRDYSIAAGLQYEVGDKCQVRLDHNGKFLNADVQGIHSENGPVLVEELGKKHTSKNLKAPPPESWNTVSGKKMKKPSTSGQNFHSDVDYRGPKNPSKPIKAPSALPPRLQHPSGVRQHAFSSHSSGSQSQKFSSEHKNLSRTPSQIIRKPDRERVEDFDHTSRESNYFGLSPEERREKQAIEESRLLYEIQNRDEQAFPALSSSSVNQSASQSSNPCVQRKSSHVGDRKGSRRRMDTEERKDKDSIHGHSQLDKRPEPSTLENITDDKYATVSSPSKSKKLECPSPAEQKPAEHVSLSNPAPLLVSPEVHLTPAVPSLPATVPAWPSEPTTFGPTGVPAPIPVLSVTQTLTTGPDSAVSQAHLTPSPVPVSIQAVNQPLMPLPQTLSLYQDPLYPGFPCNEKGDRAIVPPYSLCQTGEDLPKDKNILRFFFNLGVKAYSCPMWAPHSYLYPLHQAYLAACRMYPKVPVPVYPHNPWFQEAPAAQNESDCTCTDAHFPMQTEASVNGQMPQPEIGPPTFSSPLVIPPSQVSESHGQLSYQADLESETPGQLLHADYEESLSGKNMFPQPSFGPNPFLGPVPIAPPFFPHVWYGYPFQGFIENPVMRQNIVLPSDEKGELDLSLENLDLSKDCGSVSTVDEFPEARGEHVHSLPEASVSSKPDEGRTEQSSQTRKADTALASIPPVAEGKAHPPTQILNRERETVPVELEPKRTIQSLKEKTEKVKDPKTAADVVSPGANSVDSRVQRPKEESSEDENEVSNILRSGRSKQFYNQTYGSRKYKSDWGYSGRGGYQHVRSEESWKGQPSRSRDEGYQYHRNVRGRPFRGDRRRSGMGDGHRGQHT
Outline: as §1

[9] = target: T5, OTUD5 (UniProt Q96G74)
T5 sequence (whole entry): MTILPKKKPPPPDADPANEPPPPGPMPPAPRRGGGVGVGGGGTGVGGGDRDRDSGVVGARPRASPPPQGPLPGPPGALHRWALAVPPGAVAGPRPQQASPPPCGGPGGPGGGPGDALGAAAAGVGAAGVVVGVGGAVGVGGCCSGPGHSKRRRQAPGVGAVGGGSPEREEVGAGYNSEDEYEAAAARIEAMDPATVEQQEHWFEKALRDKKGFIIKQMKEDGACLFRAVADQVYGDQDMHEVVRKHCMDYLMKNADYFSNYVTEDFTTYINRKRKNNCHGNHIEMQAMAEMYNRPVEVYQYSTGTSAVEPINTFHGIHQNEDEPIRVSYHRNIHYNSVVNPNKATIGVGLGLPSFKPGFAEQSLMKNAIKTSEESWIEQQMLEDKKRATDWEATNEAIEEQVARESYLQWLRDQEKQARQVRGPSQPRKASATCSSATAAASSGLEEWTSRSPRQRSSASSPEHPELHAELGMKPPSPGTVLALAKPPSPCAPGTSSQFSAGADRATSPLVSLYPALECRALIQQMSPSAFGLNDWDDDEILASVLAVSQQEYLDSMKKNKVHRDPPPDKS
Outline: as §1

Measured: log2 ratio of Biotin-Ahx-Ub-VS probe labelling

NC(=O)C(Cc1ccccc1)NC(=O)CCl (centres undefined)
inactive: [1] 0.0325 | [2] -0.279 | [4] 0.127 | [5] -0.254 | [6] -0.0569 | [7] 0.128 | [8] -0.451 | [9] -0.216
active: [3] -2.01
